FMDV RLuc = antivirals against foot and mouth disease virus replicon | Potency, µM (series often up to 57.5 µM), inactives show at the top dose activity change, negative = inhibition, actives largely listed as inhibitors | 0.32% of 120,000 active | FMDV replicon cells, Renilla luciferase signal | AID 1745857; also: nearly all actives have a fitted effect of over 55% in size
FMDV antiviral = antivirals against foot and mouth disease virus | FMDV antiviral cell assay, firefly luciferase signal | Potency, µM (doses to about 57.5 µM), inactives show at the highest dose activity change, negative = inhibition, hits mostly inhibitors | 0.23% of 120,000 active | AID 1745856; also: nearly all actives have a fitted effect of over 60% in size
* marks the source's active call; other numbers are inactive results; [ ] = dose if it differs, or a comment. Only some compounds are listed: those with a hit (about 0.4% of all), similar ones and a draw of the others. Calls follow the shape of the full dose curve. % is scaled to controls: 0 for no effect and ±100 for the full control effect; potency is read from the fitted curve at half-maximal effect.

For COc1ccc(C(=O)Nc2ccc3nc(SCC(=O)N(C)c4ccccc4)sc3c2)cc1 the results were FMDV RLuc 28µM* and FMDV antiviral inconclusive.
Screening Cc1cc2c(c(=O)n1CCN(C)C)C(c1ccc(Cl)cc1Cl)C(C#N)=C(N)O2 (stereo unspecified) returned FMDV RLuc -8% and FMDV antiviral -20%.
O=[N+]([O-])c1ccc(N/N=C/c2c[nH]c3ccccc23)c(S(=O)(=O)Nc2ccccc2Cl)c1 was read as FMDV RLuc 68% and FMDV antiviral -18%.
O=S1(=O)C=CC2ON=C(c3c(Cl)cccc3Cl)C21 (stereo unspecified) was read as FMDV RLuc 32µM* and FMDV antiviral inconclusive.
`CCS(=O)(=O)c1ncc(Cl)c(C(=O)N(Cc2ccccc2)Cc2ccco2)n1` gave FMDV RLuc -1% and FMDV antiviral 22µM*.
For Cn1c(=O)c2c(ncn2Cc2ccc(Cl)c(Cl)c2)n(C)c1=O the results were FMDV RLuc inconclusive and FMDV antiviral -28%.
`Cc1ccccc1C(=O)Nc1ccc2nc(SCC(=O)N(C)c3ccccc3)sc2c1` gave FMDV RLuc -1% and FMDV antiviral -21%.
Screening O=C(/C=C/c1ccccc1)N1CCC(c2nc3ccccc3o2)CC1 returned FMDV RLuc 17% and FMDV antiviral 22%.
Screening O=S1(=O)C=C(Sc2nn(-c3ccccc3)c(=S)s2)c2ccccc21 returned FMDV RLuc -21% and FMDV antiviral 9%.
For COc1cc(C=C2CCC/C(=C\c3ccc(O)c(OC)c3)C2=O)ccc1O the results were FMDV RLuc inconclusive and FMDV antiviral 22µM*.
For CN(Cc1ccsc1)C(=O)CSc1nnc(COc2ccc(Cl)cc2)n1C the results were FMDV RLuc 9% and FMDV antiviral 7%.
CCc1ccc(-c2nc(CSCC(=O)NCCCOC)c(C)o2)cc1 was read as FMDV RLuc -23% and FMDV antiviral 25µM*.
CC(C)(C)c1cc(N)c(O)c(Br)c1 was read as FMDV RLuc -5% and FMDV antiviral 10%.
For Cc1ccccc1-n1c(/C=C/c2ccc(O)cc2)nc2ccccc2c1=O the results were FMDV RLuc inconclusive and FMDV antiviral 8%.
`CCC(=O)Nc1nnc(SCc2cc(=O)c3cc(C)ccc3[nH]2)s1` gave FMDV RLuc -17% and FMDV antiviral -1%.
For Nc1nccnc1C(=O)NCc1ccc(N2CCCCC2)nc1 the results were FMDV RLuc 5.6µM* and FMDV antiviral inconclusive.
For Cc1c(C(=O)OC2CCCCCC2)[nH]c2c1C(=O)CC(c1ccccc1)C2 (stereo unspecified) the results were FMDV RLuc -9% and FMDV antiviral -12%.
For CCc1cccc(OCC(O)Cn2cnc3c2c(=O)n(C)c(=O)n3C)c1 (stereo unspecified) the results were FMDV RLuc -28% and FMDV antiviral -28%.
`Nc1nccnc1C(=O)NCc1ccc(NC(=O)c2ccco2)cc1` gave FMDV RLuc -5%[1.06 µM] and FMDV antiviral -22%.
Screening CC1CCC/C(=C(\C#N)c2nc(-c3ccccc3)cs2)C1 (stereo unspecified) returned FMDV RLuc 32% and FMDV antiviral 95%.
For CC(=O)c1cccc(NC(=O)Nc2cccc(Br)c2)c1 the results were FMDV RLuc 2% and FMDV antiviral 11%.
For CNC(=O)c1ccc(C2Nc3cc(C(F)(F)F)ccc3S(=O)(=O)N2)cc1 (stereo unspecified) the results were FMDV RLuc 2% and FMDV antiviral 9%.
CC(c1nc2ccccc2s1)N(C)S(=O)(=O)c1ccccc1 (stereo unspecified) was read as FMDV RLuc 0%[1.06 µM] and FMDV antiviral 13%.
Cc1nc2cc(-c3cccc(F)c3)nn2c(C)c1CCC(=O)Nc1ccc(F)c(Cl)c1 was read as FMDV RLuc -2% and FMDV antiviral 2.2µM*.
Screening Cc1cc(C(=O)OCC(=O)NC2CCCCCCC2)c2ccccc2n1 returned FMDV RLuc -9% and FMDV antiviral 1%.
Screening CC12CC[C@H]3[C@@H](CCC4(O)CC(O)CCC34/C=N/O)C1(O)CCC2C1=CC(=O)OC1 (stereo partly specified) returned FMDV RLuc 1.8µM* and FMDV antiviral 1.4µM*.
`CC(=O)OC1CC(OC2C(O)CC(OC3C(O)CC(OC4CC(O)C5(C)C(CC[C@@H]6[C@@H]5CCC5(C)C(C7=CC(=O)OC7)CCC65O)C4)OC3C)OC2C)OC(C)C1O` (stereo partly specified) gave FMDV RLuc 0.89µM* and FMDV antiviral 0.56µM*.
For Cc1ccc2cc(CCCl)c(Cl)nc2c1 the results were FMDV RLuc -3% and FMDV antiviral 35%.
For CCN1CCN(CCOc2ccc3c(=O)c(-c4ccc(Br)cc4)coc3c2)CC1 the results were FMDV RLuc inconclusive and FMDV antiviral 37%.
Screening Cc1cc(N2CCCCC2)nc(Nc2ccc(NC(=O)Cc3ccccc3)cc2)n1 returned FMDV RLuc 13µM* and FMDV antiviral 14µM*.
Cc1sc2nc(CN3CCOCC3)nc(N(C)CC(=O)Nc3cccc4ccccc34)c2c1C was read as FMDV RLuc 6% and FMDV antiviral 0%.
For CC(C)(C)c1ccc(C(=O)NCCCNC(=O)c2ccc(C(C)(C)C)cc2)cc1 the results were FMDV RLuc -6% and FMDV antiviral 9%.
For CSc1ccc(CN(C)C(=O)CSc2nnc(COc3ccc(Cl)cc3)n2C)cc1 the results were FMDV RLuc 4µM* and FMDV antiviral 10µM*.
CCOC(=O)Cc1ccc(NC(=O)n2ncc3c(C)cccc32)cc1 was read as FMDV RLuc -3% and FMDV antiviral inconclusive.

Screening data as filed in PubChem BioAssay.
